Assay [1] concerns the target Bromodomain-containing protein 4 (Homo sapiens) (UniProt O60885). The note with it: Compound concentration 10.0 uM, Protein concentration 2.0 uM.
In assay [2] the target is T1, Transcription intermediary factor 1-alpha (Homo sapiens) (UniProt O15164).
T1 sequence (whole entry): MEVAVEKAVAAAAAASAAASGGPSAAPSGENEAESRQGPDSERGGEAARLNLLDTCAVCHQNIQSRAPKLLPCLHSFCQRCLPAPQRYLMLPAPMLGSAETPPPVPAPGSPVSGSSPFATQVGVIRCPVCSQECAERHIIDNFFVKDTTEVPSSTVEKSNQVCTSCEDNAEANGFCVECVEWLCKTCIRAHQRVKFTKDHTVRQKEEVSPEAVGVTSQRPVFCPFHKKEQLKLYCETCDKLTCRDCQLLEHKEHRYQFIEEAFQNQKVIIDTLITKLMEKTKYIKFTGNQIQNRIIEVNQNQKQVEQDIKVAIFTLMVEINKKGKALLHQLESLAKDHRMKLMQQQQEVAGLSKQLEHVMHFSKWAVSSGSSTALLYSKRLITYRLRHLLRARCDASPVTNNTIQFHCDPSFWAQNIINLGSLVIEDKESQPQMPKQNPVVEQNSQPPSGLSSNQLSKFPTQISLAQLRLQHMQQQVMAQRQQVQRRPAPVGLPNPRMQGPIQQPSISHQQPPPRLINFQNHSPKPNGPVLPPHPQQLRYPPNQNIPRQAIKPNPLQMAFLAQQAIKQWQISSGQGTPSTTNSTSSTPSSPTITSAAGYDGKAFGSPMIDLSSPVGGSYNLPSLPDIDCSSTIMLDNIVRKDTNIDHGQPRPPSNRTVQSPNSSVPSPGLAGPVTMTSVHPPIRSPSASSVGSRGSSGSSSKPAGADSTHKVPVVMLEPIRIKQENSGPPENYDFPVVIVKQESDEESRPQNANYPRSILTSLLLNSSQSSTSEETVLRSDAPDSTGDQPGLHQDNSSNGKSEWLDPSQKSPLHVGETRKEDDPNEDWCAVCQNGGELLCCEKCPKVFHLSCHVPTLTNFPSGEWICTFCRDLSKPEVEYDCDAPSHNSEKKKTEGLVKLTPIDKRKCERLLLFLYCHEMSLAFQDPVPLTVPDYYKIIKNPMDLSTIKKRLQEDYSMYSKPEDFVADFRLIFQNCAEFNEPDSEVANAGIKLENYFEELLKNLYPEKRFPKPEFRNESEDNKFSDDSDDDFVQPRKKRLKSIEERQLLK
The note with it: Compound concentration 10.0 uM, Protein concentration 2.0 uM.

Values joined by “and” are separate entries in the source; they are usually repeats but may differ in a detail not shown here. Equal values may be shown once.

As usually defined, the ΔTm is the change in melting temperature against a reference sample. On to `Cc1cc(=O)n(C)c2cc(N3C(=O)CC[C@@H](NS(=O)(=O)CC(C)C)[C@@H]3c3ccc(Cl)cc3)ccc12`, for which the ΔTm in assay [1] was -0.29 °C and 0.14 °C; in assay [2], 0.23 °C.

For the origin of these results see ChEMBL document CHEMBL4649991.
